The source of these data is PubChem BioAssay (EPA / NIEHS).

Inconclusive results are not listed. The source holds several records for some structures; these can differ, active in one and inactive in another. Activity calls are given as the source filed them. The calls were made as follows, unless noted: active = hit-call score of the fitted dose curve at least 0.9, where 1 is the maximum; inactive = score below 0.9.

Assay [1] can be described thus: ATG_Sox_CIS: Attagene CIS-FACTORIAL HepG2 Assay for human SRY-box transcription factor (SOX) (AID 2282960). Particulars: HepG2 Attagene cis-factorial SOX reporter, mRNA; actives raise or lower the signal. In short, it runs like this:
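HepG2 cells transiently transfected with multiple cis-regulated reporter units, then dosed for 24 h. Reporter mRNA quantified by RT-PCR, fluorescent labelling, HpaI digestion and capillary electrophoresis; bidirectional fit versus DMSO.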

The target in assay [2] is Transcription factor Sp1 (Homo sapiens) (UniProt P08047). Put plainly: ATG_Sp1_CIS: Attagene CIS-FACTORIAL HepG2 Assay for human Specificity Protein 1 (Sp1) (AID 2282961). Particulars: HepG2 Sp1 cis-reporter transcription, actives raise or lower the signal. In short, it runs like this:
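HepG2 cells transiently transfected with multiplexed cis-regulated reporter constructs, chemical exposure 24 h. Reporter mRNA quantified by RT-PCR with capillary electrophoresis; bidirectional fit relative to DMSO.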

Assay [3] can be described thus: ATG_SREBP_CIS: Attagene CIS-FACTORIAL HepG2 Assay for human Sterol Regulatory Element Binding (SREBP) (AID 2282962). Particulars: HepG2 Attagene cis-factorial SREBP reporter, mRNA; actives raise or lower the signal. In a few lines:
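HepG2 cells transiently transfected with multiplexed cis-promoter reporter units sensing endogenous transcription factors; reporter mRNA measured 24 h after dosing by RT-PCR, 6-FAM labeling, HpaI digestion and capillary electrophoresis. Bidirectional fit versus DMSO.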

In assay [4] the target is Signal transducer and activator of transcription 3 (Homo sapiens) (UniProt P40763). Put plainly: ATG_STAT3_CIS: Attagene CIS-FACTORIAL HepG2 Assay for human Signal Transducer and Activator of Transcription 3 (STAT3) (AID 2282963). Particulars: HepG2, Attagene cis-factorial STAT3 reporter transcription; actives raise or lower the signal. In a few lines:
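Transcript-level reporter assay. HepG2 transient MRTU transfection, 24 h exposure, fluorescence detection after RT-PCR and CE; DMSO baseline.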

A short description of assay [5]: ATG_TA_CIS: Attagene CIS-FACTORIAL HepG2 Assay for human TA Basal Promoter (AID 2282964). Particulars: HepG2 Attagene CIS-factorial TA basal promoter reporter; actives raise or lower the signal. In a few lines: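 Fluorescence from labelled RT-PCR reporter fragments, separated by capillary electrophoresis, gives the signal. Cells: HepG2 transiently carrying multiple reporter units, 24 h chemical dosing. Gain or loss relative to DMSO.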

Assay [6] can be described thus: ATG_TCF_b_cat_CIS: Attagene CIS-FACTORIAL HepG2 Assay for human T-Cell-Factor with beta-catenin (TCF/b-cat) (AID 2282965). Particulars: HepG2 TCF/beta-catenin cis-reporter transcription, actives raise or lower the signal. In a few lines: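 Using capillary electrophoresis as the read-out, labelled reporter cDNA fragments from transiently transfected HepG2 were sized and quantified. Exposure lasted 24 hours; activity in either direction was referenced to DMSO.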

A short description of assay [7]: ATG_TAL_CIS: Attagene CIS-FACTORIAL HepG2 Assay for human TAL Basal Promoter (AID 2282966).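 Also: background control endpoint measuring basal TAL promoter reporter mRNA not a specific factor.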 Particulars: HepG2 Attagene cis-factorial TAL promoter reporter; actives raise or lower the signal. In short, it runs like this:
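In this cell-based multiplex, HepG2 liver cells bearing cis-promoter reporter constructs are dosed for 24 hours. Total RNA is reverse-transcribed and amplified, labelled fragments are sized by capillary electrophoresis, and signal changes are fitted bidirectionally versus DMSO.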

Assay [8] in a line: ATG_TGFb_CIS: Attagene CIS-FACTORIAL HepG2 Assay for human Transforming Growth Factor (TGF) (AID 2282967). Particulars: HepG2 Attagene CIS TGFb reporter, mRNA transcription; actives raise or lower the signal. In a few lines:
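Bidirectional fitting relative to DMSO gave the endpoint. Underlying data: reporter mRNA from HepG2 cells carrying transiently transfected cis-regulated reporter constructs, harvested 24 h after dosing and analyzed by RT-PCR and capillary electrophoresis.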

Assay [9] can be described thus: ATG_VDRE_CIS: Attagene CIS-FACTORIAL HepG2 Assay for human Vitamin D Receptor Element (VDRE) (AID 2282968). Particulars: HepG2 VDRE cis-reporter transcription, actives raise or lower the signal. In a few lines: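 RT-PCR/CE readout of reporter mRNA; HepG2, transient transfection, 24 h dosing; DMSO baseline; bidirectional analysis.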
Assay [10] has as its target Nuclear receptor subfamily 1 group I member 3 (Homo sapiens) (UniProt Q14994). Put plainly: ATG_CAR_TRANS: Attagene TRANS-FACTORIAL HepG2 Assay for human Constitutive Androstane Receptor (CAR) (AID 2282969; active = hit-call score of the fitted dose curve at least 0.9, where 1 is the maximum;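 also: activators raise reporter mRNA above DMSO so AC50 marks induction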). Particulars: HepG2 Attagene TRANS-FACTORIAL CAR reporter. In short, it runs like this:
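HepG2 cells transiently transfected with multiplexed GAL4-UAS reporter units expressing chimeric NR-Gal4 proteins; compound exposure 24 h. Reporter mRNA measured by RT-PCR, 6-FAM labelling, HpaI digestion and capillary electrophoresis; gain-of-signal fitted against DMSO baseline.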

The target of assay [11] is X-box-binding protein 1 (Homo sapiens) (UniProt P17861). Put plainly: ATG_Xbp1_CIS: Attagene CIS-FACTORIAL HepG2 Assay for human X-box Binding Protein 1 (XBP1) (AID 2282972). Particulars: HepG2 XBP1 cis-element reporter, Attagene multiplex; actives raise or lower the signal. In a few lines: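 HepG2 cells transiently transfected with multiple cis-element reporter units report endogenous TF activity; 24 h exposure, then reporter mRNA measured by RT-PCR, 6-FAM labelling, HpaI digestion and capillary electrophoresis. Bidirectional fitting versus DMSO.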
Sequence of X-box-binding protein 1 (Homo sapiens) (P17861 whole entry, looked up): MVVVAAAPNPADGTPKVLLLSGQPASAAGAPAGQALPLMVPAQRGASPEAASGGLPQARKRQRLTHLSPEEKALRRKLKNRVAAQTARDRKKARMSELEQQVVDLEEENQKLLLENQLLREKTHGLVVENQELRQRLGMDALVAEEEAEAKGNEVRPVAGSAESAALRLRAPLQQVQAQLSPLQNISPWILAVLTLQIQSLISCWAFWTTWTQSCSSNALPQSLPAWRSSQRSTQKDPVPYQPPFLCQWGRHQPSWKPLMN

The nature of assay [12]: ATG_M_19_TRANS: Attagene TRANS-FACTORIAL HepG2 Assay for M19 Transcription Factor (Internal Marker) (AID 2282974; active = hit-call score of the fitted dose curve at least 0.9, where 1 is the maximum). Particulars: HepG2 Attagene TRANS-FACTORIAL M19 internal marker reporter. In a few lines: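 HepG2 transiently transfected with GAL4-UAS multiplex reporter constructs, exposed 24 h; reporter RNA quantified by RT-PCR, 6-FAM labeling, HpaI digestion and capillary electrophoresis; internal background marker fitted upward versus DMSO.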

The target of assay [13] is Estrogen receptor (Homo sapiens) (UniProt P03372). Put plainly: ATG_ERa_TRANS: Attagene TRANS-FACTORIAL HepG2 Assay for human Estrogen Receptor alpha (ERa) (AID 2282970; active = hit-call score of the fitted dose curve at least 0.9, where 1 is the maximum). Particulars: HepG2 Attagene TRANS ERa GAL4 reporter, mRNA. In a few lines:
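After 24 h of compound treatment, RNA from HepG2 cells bearing transfected GAL4-UAS reporter constructs is converted to cDNA, amplified and fluorescently labelled. Capillary electrophoresis resolves the ERa-linked reporter; DMSO serves as negative control.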

For assay [14], the target named is Steroid hormone receptor ERR1 (Homo sapiens) (UniProt P11474). Put plainly: ATG_ERRa_TRANS: Attagene TRANS-FACTORIAL HepG2 Assay for human Estrogen-Related Receptor alpha (ERRa) (AID 2282971; active = hit-call score of the fitted dose curve at least 0.9, where 1 is the maximum). Particulars: HepG2 Attagene TRANS reporter, ERRa transactivation. In a few lines: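 Transfected HepG2, 24 h dosing, ERRa-Gal4 chimera driving GAL4-UAS reporter. Readout: reporter mRNA via RT-PCR plus capillary electrophoresis (fluorescence). Positive direction vs DMSO control.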
Sequence of Steroid hormone receptor ERR1 (Homo sapiens) (P11474 whole entry, looked up, the tested form may be a part): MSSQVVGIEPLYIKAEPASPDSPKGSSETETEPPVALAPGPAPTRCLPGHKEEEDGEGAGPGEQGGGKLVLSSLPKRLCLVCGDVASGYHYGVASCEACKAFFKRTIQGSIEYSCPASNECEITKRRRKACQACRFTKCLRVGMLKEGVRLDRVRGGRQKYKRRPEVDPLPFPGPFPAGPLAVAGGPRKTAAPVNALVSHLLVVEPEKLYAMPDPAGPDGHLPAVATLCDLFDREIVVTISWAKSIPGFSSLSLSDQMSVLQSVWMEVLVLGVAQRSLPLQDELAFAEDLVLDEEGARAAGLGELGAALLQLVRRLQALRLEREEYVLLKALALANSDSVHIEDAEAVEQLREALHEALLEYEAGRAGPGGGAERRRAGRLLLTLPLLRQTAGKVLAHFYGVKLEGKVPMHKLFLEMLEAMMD

The target in assay [15] is Bile acid receptor (Homo sapiens) (UniProt Q96RI1). Put plainly: ATG_FXR_TRANS: Attagene TRANS-FACTORIAL HepG2 Assay for Farnesoid X Receptor (FXR) (AID 2282979; active = hit-call score of the fitted dose curve at least 0.9, where 1 is the maximum;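 also: hits raise reporter mRNA above DMSO so AC50 marks FXR activation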). Particulars: HepG2 Attagene TRANS FXR-GAL4 reporter transcription. In a few lines: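 Read-out: fluorescent reporter transcripts quantified by capillary electrophoresis after RT-PCR of total RNA. Source cells were HepG2 transiently carrying chimeric NR-GAL4 plus GAL4-UAS reporter units, dosed 24 h. Activity fitted upward relative to DMSO baseline.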
Sequence of Bile acid receptor (Homo sapiens) (Q96RI1 whole entry, looked up, the tested form may be a part): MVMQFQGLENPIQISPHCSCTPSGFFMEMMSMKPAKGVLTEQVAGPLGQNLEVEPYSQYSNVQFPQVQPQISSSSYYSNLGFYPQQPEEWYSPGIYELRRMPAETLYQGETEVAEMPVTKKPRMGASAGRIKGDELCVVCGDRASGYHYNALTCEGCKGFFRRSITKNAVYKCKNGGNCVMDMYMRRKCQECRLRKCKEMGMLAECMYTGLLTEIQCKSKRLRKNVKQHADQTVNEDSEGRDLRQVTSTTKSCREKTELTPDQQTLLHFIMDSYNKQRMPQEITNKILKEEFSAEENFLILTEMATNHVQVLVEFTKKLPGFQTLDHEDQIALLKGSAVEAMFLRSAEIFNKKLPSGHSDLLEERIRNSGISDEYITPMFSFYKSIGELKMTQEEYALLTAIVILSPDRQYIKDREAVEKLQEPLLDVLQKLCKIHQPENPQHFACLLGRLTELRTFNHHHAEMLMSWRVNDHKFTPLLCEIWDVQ

Assay [16] in a line: ATG_GAL4_TRANS: Attagene TRANS-FACTORIAL HepG2 Assay for GAL4 (Internal Marker) (AID 2282976; active = hit-call score of the fitted dose curve at least 0.9, where 1 is the maximum). Particulars: HepG2 Attagene TRANS GAL4 internal marker reporter. In short, it runs like this:
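RT-PCR/capillary electrophoresis readout of reporter mRNA. HepG2, transient MRTU transfection (GAL4-UAS reporters), 24 h compound exposure. Background-control endpoint, positive direction vs DMSO baseline.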

Assay [17] concerns the target Glucocorticoid receptor (Homo sapiens) (UniProt P04150). Put plainly: ATG_GR_TRANS: Attagene TRANS-FACTORIAL HepG2 Assay for human Glucocorticoid Receptor (GR) (AID 2282978; active = hit-call score of the fitted dose curve at least 0.9, where 1 is the maximum;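 also: activators score as hits since higher reporter transcript over DMSO is fitted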). Particulars: HepG2 Attagene TRANS GR reporter, mRNA transcription. In a few lines:
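HepG2 cells transiently transfected with GAL4-UAS reporter units and exogenous GR-Gal4 chimera, dosed 24 h. Reporter mRNA by RT-PCR, FAM labeling, HpaI digest and capillary electrophoresis; gain-of-signal fit versus DMSO.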

Assay [18] is described as follows: ATG_RORE_CIS: Attagene CIS-FACTORIAL HepG2 Assay for human RAR-related Orphan Receptor Element (RORE) (AID 2282959). Particulars: HepG2 Attagene cis-factorial RORE reporter, mRNA; actives raise or lower the signal. In short, it runs like this: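 HepG2 cells carrying transiently transfected cis-regulated reporter units; RORE-driven reporter mRNA quantified 24 h post-dosing by RT-PCR, 6-FAM primer extension, HpaI digestion and capillary electrophoresis. Bidirectional fit versus DMSO.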

Sequence of Estrogen receptor (Homo sapiens) (P03372 whole entry, looked up, the tested form may be a part): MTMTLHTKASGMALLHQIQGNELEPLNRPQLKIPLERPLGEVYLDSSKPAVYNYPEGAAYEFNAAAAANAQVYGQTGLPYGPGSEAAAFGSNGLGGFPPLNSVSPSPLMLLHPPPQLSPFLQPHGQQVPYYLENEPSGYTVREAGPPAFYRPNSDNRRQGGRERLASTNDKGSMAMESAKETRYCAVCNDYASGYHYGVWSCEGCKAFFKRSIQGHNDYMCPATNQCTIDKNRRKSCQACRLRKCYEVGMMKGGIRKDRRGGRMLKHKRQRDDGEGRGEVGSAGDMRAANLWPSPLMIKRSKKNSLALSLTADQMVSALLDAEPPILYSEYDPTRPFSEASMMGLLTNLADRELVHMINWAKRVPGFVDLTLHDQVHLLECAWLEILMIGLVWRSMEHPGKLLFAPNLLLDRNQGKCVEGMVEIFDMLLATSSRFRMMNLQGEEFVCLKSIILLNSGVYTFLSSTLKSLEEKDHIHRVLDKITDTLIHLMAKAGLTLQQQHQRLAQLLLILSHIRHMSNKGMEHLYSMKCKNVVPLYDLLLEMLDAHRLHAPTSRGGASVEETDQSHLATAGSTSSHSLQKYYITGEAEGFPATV
Sequence of Transcription factor Sp1 (Homo sapiens) (P08047 whole entry, looked up): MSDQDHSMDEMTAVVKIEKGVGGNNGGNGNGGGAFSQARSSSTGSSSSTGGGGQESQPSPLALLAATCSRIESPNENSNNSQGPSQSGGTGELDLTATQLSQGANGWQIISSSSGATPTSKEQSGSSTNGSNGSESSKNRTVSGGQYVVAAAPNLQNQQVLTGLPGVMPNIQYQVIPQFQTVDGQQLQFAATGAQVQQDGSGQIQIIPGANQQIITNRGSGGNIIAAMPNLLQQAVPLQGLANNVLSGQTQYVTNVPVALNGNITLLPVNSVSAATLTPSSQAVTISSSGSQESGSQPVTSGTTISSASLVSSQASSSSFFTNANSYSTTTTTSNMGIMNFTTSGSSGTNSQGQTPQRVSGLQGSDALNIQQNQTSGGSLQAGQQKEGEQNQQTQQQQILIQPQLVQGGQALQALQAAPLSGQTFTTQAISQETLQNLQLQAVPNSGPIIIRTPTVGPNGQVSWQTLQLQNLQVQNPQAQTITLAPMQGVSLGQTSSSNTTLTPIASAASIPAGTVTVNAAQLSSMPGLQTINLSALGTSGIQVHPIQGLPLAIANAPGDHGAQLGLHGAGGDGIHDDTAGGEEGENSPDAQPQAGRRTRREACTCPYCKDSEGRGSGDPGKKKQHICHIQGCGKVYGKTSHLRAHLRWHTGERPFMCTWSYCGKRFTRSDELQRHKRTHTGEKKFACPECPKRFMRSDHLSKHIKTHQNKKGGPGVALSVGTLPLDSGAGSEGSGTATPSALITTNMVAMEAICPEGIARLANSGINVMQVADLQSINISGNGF
Sequence of Signal transducer and activator of transcription 3 (Homo sapiens) (P40763 whole entry, looked up): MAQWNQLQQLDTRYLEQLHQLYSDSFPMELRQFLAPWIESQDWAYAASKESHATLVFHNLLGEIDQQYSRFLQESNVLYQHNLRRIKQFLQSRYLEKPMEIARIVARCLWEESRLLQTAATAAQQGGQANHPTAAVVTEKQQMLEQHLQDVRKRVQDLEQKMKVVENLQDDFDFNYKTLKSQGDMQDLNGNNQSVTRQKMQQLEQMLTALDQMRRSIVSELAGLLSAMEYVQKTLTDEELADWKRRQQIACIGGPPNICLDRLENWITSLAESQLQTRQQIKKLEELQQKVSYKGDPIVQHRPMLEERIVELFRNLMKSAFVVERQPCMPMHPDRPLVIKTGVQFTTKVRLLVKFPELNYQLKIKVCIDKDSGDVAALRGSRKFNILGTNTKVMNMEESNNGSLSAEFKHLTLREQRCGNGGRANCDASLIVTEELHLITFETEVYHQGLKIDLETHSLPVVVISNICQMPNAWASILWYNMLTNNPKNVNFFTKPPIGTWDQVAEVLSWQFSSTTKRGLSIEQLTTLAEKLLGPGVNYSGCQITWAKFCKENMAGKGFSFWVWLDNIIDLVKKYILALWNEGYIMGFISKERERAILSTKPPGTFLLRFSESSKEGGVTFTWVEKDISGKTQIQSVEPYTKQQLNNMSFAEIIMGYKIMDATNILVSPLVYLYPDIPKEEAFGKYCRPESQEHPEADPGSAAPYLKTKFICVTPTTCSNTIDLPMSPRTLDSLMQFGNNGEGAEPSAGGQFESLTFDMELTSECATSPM
Sequence of Glucocorticoid receptor (Homo sapiens) (P04150 whole entry, looked up, the tested form may be a part): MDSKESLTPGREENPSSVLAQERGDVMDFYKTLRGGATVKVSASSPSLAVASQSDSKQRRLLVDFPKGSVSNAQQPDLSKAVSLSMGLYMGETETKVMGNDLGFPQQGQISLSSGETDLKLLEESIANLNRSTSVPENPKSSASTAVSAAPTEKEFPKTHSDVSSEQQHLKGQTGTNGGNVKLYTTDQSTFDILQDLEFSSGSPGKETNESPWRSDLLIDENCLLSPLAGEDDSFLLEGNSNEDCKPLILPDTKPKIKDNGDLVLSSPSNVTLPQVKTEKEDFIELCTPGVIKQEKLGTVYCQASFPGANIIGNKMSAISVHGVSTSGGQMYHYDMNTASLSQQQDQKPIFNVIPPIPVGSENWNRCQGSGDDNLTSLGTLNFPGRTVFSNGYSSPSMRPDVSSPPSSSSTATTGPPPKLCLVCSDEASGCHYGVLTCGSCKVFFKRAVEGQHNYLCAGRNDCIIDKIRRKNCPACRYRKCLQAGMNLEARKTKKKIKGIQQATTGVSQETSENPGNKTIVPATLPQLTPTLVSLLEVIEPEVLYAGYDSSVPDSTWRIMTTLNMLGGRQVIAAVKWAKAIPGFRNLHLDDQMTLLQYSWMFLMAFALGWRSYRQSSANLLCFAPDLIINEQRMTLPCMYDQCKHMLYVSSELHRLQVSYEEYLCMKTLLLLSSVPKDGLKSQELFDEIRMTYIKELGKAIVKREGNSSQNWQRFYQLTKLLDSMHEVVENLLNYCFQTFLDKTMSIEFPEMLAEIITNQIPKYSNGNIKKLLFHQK
Sequence of Nuclear receptor subfamily 1 group I member 3 (Homo sapiens) (Q14994 whole entry, looked up, the tested form may be a part): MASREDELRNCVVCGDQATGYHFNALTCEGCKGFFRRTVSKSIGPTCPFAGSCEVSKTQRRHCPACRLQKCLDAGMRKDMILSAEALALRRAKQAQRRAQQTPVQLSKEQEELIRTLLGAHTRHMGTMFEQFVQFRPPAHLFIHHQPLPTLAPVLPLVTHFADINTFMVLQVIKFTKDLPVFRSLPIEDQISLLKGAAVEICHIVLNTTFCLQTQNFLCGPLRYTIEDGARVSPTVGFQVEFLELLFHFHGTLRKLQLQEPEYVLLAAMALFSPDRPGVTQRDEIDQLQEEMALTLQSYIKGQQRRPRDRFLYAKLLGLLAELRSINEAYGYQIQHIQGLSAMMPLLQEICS

For the compound `Clc1cnc(Oc2ccc(Oc3ncc(Cl)cc3Cl)cc2)c(Cl)c1`, the call in assay [1], in assay [2], in [3], in assay [4], in assay [5] and in [6] was inactive. Also, the call in [7], in assay [8], in assay [10], in assay [11] and in assay [12] was inactive. Besides, in assay [9], the AC50 – broadly, the midpoint of the concentration-response curve, whichever way the signal moves – is 20 µM (active).
For the compound `C=C(C)[C@@H]1CC=C(C=O)CC1`, the compound was classed as inactive in [1], in [2], in [3], in assay [4], in assay [5] and in [6]. In addition, the call in [7], in assay [8], in [9], in assay [13], in assay [14] and in assay [11] was inactive. For the same compound, the result in assay [15] was inactive.
`c1csc(-c2ccc(-c3cccs3)s2)c1`: the compound was classed as inactive in assay [1], in [2], in assay [3], in [4], in assay [6] and in assay [7]. Moreover, the compound was called inactive in assay [12] and in assay [15]. In addition, the AC50 in assay [5] is 4.42 µM (active); in [8] it was 6.2 µM (active); in assay [9] it was 3.41 µM (active); in assay [10] it was 6.62 µM (active); in assay [13] it was 4.23 µM (active); in assay [11], 2.54 µM (active).
Regarding `COc1ccc([N+](=O)[O-])cc1O`, the call in assay [1], in assay [2], in [3], in assay [4], in [5] and in assay [6] was inactive. Further, the compound was classed as inactive in assay [7], in [8], in assay [9], in assay [13], in [11] and in [16]. In addition, the result in assay [17] and in [15] was inactive.
`Cc1cccc(OP(=O)(Oc2cccc(C)c2)Oc2cccc(C)c2)c1`: the result in assay [1], in assay [2], in assay [3], in assay [4], in assay [5] and in assay [6] was inactive. For the same compound, the compound was classed as inactive in assay [7], in assay [8], in assay [10], in assay [11] and in [15]. Besides, the AC50 in [9] is 4.85 µM (active).
`CCCCCCCCCCCCBr`: the outcome in assay [1], in assay [2], in assay [3], in [4], in [5] and in assay [6] was inactive. The result in assay [7], in [8], in assay [9], in assay [13], in assay [11] and in assay [16] was inactive. Also, the call in assay [17] was inactive.
Consider `O=S1(=O)OC(c2cc(Br)c(O)c(Br)c2)(c2cc(Br)c(O)c(Br)c2)c2ccccc21`, for which the half-maximal activity concentration (AC50) in [18] is 93 µM (active). Besides, the compound was called inactive in assay [2], in assay [3], in assay [4], in [5], in assay [7] and in assay [8]. Moreover, the outcome in assay [9], in [11] and in [15] was inactive.
As for `O=C(Cl)OCCOCCOC(=O)Cl`, the compound was classed as inactive in [1], in assay [2], in assay [3], in [4], in assay [5] and in assay [6]. Moreover, the compound was called inactive in assay [7], in assay [8], in assay [9], in assay [10], in assay [13] and in assay [14]. Moreover, the outcome in [11] and in assay [12] was inactive.
For `Nc1ccc(N)cc1`, the outcome in assay [1], in [2], in [3], in [4], in assay [5] and in assay [6] was inactive. Further, the call in assay [7], in [8], in assay [9], in assay [10], in assay [11] and in assay [16] was inactive. In addition, in [15], the call was inactive. Moreover, the half-maximal activity concentration (AC50) is 27.7 µM (active) in [6] and 23.8 µM (active) in assay [8].
For `CC(C)(c1ccc(O)c(-c2ccccc2)c1)c1ccc(O)c(-c2ccccc2)c1`, the result in [1], in assay [2], in [3], in assay [4], in assay [5] and in [6] was inactive. For the same compound, the compound was classed as inactive in [7], in assay [8], in [10], in [17] and in [15]. Also, the AC50 is 2.93 µM (active) in assay [9] and 4.92 µM (active) in assay [11].
